High-throughput results: PubChem, several laboratories
EP2 modulator = EP2 receptor (human) modulation; P43116; EP2-expressing cells, cAMP HTRF FRET, PGE2 co-stimulation; induction, % at 25 µM; 0.83% of 260,000 active;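 active means compounds whose cAMP rise, as percent of the full-agonist control response, exceeds 60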;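 further: rat C6 glioma line stably carrying human EP2 under a CMV promoter; the protocol text gives 20 µM as final concentration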
CHT PAM = allosterically activates the human high affinity choline transporter; Q9GZV3; B-score at 10 µM; 0.49% of 310,000 active; CHT-expressing cells, membrane potential dye, choline EC20; hits give high values; LV-AA mutant CHT in HEK293 cells; AID 488977;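 active means initial fluorescence not abnormally high and integrated response B-score, plate-corrected, over 3 SD above library mean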
Target sequence (Q9GZV3 whole entry, looked up): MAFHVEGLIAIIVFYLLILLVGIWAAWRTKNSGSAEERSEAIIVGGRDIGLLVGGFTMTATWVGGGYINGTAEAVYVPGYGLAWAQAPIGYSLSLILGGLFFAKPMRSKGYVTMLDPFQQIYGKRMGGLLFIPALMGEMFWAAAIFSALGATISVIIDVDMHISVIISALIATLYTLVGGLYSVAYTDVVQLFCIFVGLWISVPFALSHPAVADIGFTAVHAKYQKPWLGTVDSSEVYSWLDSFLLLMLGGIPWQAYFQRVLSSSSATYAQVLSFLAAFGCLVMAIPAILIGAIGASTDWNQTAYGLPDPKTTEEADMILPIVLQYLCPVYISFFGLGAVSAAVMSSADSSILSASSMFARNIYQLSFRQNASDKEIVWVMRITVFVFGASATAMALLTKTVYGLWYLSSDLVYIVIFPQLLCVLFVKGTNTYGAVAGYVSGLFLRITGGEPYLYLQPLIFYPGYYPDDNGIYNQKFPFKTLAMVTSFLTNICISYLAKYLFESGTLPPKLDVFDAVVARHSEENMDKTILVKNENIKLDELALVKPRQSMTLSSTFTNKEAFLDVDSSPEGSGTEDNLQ
PGE2 EP2 inh = blocks the human prostaglandin E2 receptor EP2 | P43116 | inhibition, % at 25 µM | C6 glioma cells expressing human EP2, cAMP TR-FRET; cells stimulated with saturating PGE2 | 0.52% of 260,000 active;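 active means percent inhibition above 40 after rounding to a whole number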;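 further: rat C6 glioma host cells with rolipram phosphodiesterase inhibitor present; the protocol text gives 20 µM as final concentration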
CHT inh = inhibits the human high affinity choline transporter; CHT-expressing cells, membrane potential dye, choline response; hits give low values; B-score at 10 µM; 0.86% of 310,000 active;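 active means B-score over 3 SD under the library average, and starting fluorescence ratio not unusually high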;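 further: choline stimulus applied at its EC90 after an EC20 pre-addition; B-score computed on integrated fluorescence ratio after choline addition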
CHT inh conf = confirmation of human choline transporter CHT inhibitors | 70% of 2,400 active | AID 493221 | shares compounds with CHT inh | CHT activity remaining % of control (hits give low values), % at 10 µM | CHT-expressing cells, choline membrane potential dye; LV-to-AA substituted CHT, HEK293 cells;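 active means choline transporter activity left, mean of duplicates at 10 µM, below buffer-only control mean minus 3 SD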;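 further: depolarization triggered by choline at its EC90 following an EC20 pre-addition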
HEK293 CHT ctr = activity in parental HEK293 cells lacking CHT. shares compounds with CHT inh. 4% of 2,400 active. membrane potential ratio readout (active if shifted either direction beyond buffer ±3SD; no single direction) at 10 µM. membrane potential dye, choline response; active = decrease or increase beyond buffer ±3SD;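 further: parental cells lack the transporter so any hit is non-specific; ratio is peak minus trough fluorescence over baseline after EC90 choline challenge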
Of the large screens only hits and unclear results are named; the others gave an inactive call (follow-up assays come after a bar, where shown). Only some compounds are listed: those with a hit (about 2% of all), similar ones and a draw of the others.

N#Cc1c(SCC(=O)O)nc2c(c1-c1cccnc1)CCC2	none (no result: CHT PAM, CHT inh)
Cc1ccc(CN(Cc2cc3ccc(C)cc3n3nnnc23)C(=O)C2CCC2)cc1	none (no result: CHT PAM, CHT inh)
Cc1ccnc(SCc2cc(=O)c(OC(=O)c3ccco3)co2)n1	CHT inh -5.8 | CHT inh conf 61% | HEK293 CHT ctr inactive
COc1ccc(-c2csc3ncnc(N4CCN(CCO)CC4)c23)cc1	CHT inh -7.87 (no result: EP2 modulator, PGE2 EP2 inh) | CHT inh conf 41.8% | HEK293 CHT ctr inactive
Cc1cccc(N/C=C/C(=C(C#N)C#N)N(C)C)c1	none
O=C(Cn1nc(-c2ccncc2)oc1=O)N1CCCc2ccccc21	none (no result: CHT PAM, PGE2 EP2 inh, CHT inh)
O=C(NN1C(=O)/C(=C/c2ccc(O)c([N+](=O)[O-])c2)SC1=S)c1ccccc1Cl	CHT inh -5.41 | CHT inh conf inactive | HEK293 CHT ctr inactive
Cc1ccc(-c2nnc(OCC3CCCO3)c3ccccc23)cc1 (stereo unspecified)	CHT inh -5.5 | CHT inh conf 45% | HEK293 CHT ctr inactive
Cc1ccc2c(c1)nnn2C1CCN(S(=O)(=O)c2ccccc2Cl)CC1	none (no result: CHT PAM, CHT inh)
CCCn1c2ccccc2c2cnn(CC(=O)NCCCN3CCCCC3)c(=O)c21	CHT inh -9.3 (no result: EP2 modulator, PGE2 EP2 inh) | CHT inh conf 21% | HEK293 CHT ctr inactive
COc1cc(/C=C2\S/C(=N/S(=O)(=O)Cc3ccccc3)NC2=O)c([N+](=O)[O-])cc1OC	CHT inh -5 | CHT inh conf 49% | HEK293 CHT ctr inactive
Cn1cnnc1Sc1ccc(C(=O)NCCC(c2ccccc2)c2ccccc2)cc1[N+](=O)[O-]	CHT inh -10 | CHT inh conf 32% | HEK293 CHT ctr inactive
CCn1c(SCC(=O)N2CCCC2)nnc1-c1ccco1	none (no result: EP2 modulator, PGE2 EP2 inh)
O=C(NCc1ccccc1)c1sc(=S)n2c1[nH]c(=O)c1ccccc12	CHT inh -6.7 | CHT inh conf 63% | HEK293 CHT ctr inactive
Cc1ccc(NC(=O)N(CCO)Cc2cc3cc4c(cc3[nH]c2=O)OCCO4)cc1	none (no result: CHT PAM, CHT inh)
Cc1cc(-c2cnc(C)nc2C2CCCN(Cc3cccnc3)C2)on1 (stereo unspecified)	none (no result: CHT PAM, PGE2 EP2 inh, CHT inh)
COc1ccc(OC(C)C(=O)NCCC2=CCCCC2)cc1 (stereo unspecified)	CHT inh -5.12 | CHT inh conf inactive | HEK293 CHT ctr inactive
Cc1ccc(NCc2nnc(SCC(=O)N3CCOCC3)o2)c(C)c1	none (no result: CHT PAM, CHT inh)
OCCN1CCN(c2ncnc3scc(-c4ccc(F)cc4)c23)CC1	CHT inh -5.65 (no result: EP2 modulator, PGE2 EP2 inh) | CHT inh conf 33.1% | HEK293 CHT ctr inactive
CCCCCCCCN1[C@@H](CC(=O)O)c2cc(C(F)(F)F)ccc2S1(=O)=O	none (no result: EP2 modulator)
CC(C)(C)NC(=O)CSc1ncnc2c1nnn2Cc1ccccc1Cl	CHT inh -6.7 | CHT inh conf inactive | HEK293 CHT ctr inactive
CCN(CC)c1ccc(/C=N/NC(=O)c2ccco2)c(O)c1	CHT inh -5.2 | CHT inh conf inactive | HEK293 CHT ctr inactive
COc1ccc(CNc2ncc(-c3ccccc3)n2C)cc1	CHT inh -5.51 (no result: EP2 modulator, PGE2 EP2 inh) | CHT inh conf 56.7% | HEK293 CHT ctr inactive
NC(=O)c1oc2ccccc2c1NC(=O)c1nc2ccccc2s1	none
O=C(COc1ccccc1/C=C1\SC(=O)NC1=O)Nc1ccc(F)cc1	CHT inh -6.9 | CHT inh conf inactive | HEK293 CHT ctr inactive
CC(C)COCC(CN(Cc1ccccc1)c1ccccc1)N1CCCC1 (stereo unspecified)	CHT inh -5.2 | CHT inh conf inactive | HEK293 CHT ctr inactive
CCOC(=O)C1(Cc2ccccc2C)CCCN(C(=O)c2cc(C3CC3)[nH]n2)C1 (stereo unspecified)	CHT inh -6.3 | CHT inh conf inactive | HEK293 CHT ctr inactive
CC1CCN(C(=O)CSCC(=O)Nc2nc(-c3cccs3)cs2)CC1	CHT inh -5.3 | CHT inh conf inactive | HEK293 CHT ctr inactive
